In publication PMC7862700, “An all-to-all approach to the identification of sequence-specific readers for epigenetic DNA modifications on cytosine” one finds binding signal data, which are given here for one sequence.

Holding throughout (assay): DAPPL (digital affinity profiling via proximity ligation, sequencing); 10 mM Tris-HCl pH 7.5, 50 mM NaCl, 1 mM DTT, 4% glycerol, room temperature, 30 min; GST-TFs on glutathione beads, 16-mer random dsDNA library, 0.1% formaldehyde crosslink after washing; high values mean tight binding
Conditions in all cases: protein: recombinant; tags: N-terminal GST; dsDNA, one strand shown

Experiment [1] has as its target T1, FLI1 (Homo sapiens, UniProt Q01543 1-452).
T1 sequence: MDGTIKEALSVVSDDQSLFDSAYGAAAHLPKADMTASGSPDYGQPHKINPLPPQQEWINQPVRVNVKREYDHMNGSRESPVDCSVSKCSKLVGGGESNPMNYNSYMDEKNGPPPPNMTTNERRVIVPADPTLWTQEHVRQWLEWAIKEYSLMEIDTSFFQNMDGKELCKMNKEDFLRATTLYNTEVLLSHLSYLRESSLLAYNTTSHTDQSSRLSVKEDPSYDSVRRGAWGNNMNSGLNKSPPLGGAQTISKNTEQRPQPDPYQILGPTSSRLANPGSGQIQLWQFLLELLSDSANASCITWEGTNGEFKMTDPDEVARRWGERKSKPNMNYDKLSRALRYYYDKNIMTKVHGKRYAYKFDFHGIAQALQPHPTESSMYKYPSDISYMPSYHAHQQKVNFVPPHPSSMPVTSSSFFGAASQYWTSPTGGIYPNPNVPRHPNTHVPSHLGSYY
An outline of the steps: (§1)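 GST fusions of human transcription factors were expressed in yeast and captured with glutathione beads. Once given DNA barcodes and pooled alongside a tag-only sample, they were incubated for 30 min at room temperature with 200 nmole of a random double-stranded 16-mer DNA library in Tris/NaCl/DTT/glycerol buffer, then washed, crosslinked (0.1% formaldehyde), proximity-ligated, PCR-amplified and sequenced on an Illumina NextSeq500. The binding signal of each hexamer is its read frequency for a factor divided by its frequency for the tag-only sample.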

Experiment [2] addresses T2, ELK1 (Homo sapiens, UniProt P19419 1-428).
T2 sequence: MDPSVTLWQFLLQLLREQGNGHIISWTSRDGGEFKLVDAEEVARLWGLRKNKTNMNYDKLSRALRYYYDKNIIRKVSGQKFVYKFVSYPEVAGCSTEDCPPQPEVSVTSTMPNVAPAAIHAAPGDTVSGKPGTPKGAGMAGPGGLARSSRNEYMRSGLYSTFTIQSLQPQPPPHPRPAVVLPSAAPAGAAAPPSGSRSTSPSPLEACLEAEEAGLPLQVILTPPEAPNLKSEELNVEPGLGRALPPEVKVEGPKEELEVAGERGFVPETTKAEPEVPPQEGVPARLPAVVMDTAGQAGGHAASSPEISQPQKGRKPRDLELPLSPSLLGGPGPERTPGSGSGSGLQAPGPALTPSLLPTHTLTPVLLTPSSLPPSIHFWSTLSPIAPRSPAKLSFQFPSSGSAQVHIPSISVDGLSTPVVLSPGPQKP
In a few lines:
as §1

Experiment [3] addresses T3, GABPA (Homo sapiens, UniProt Q06546 1-454).
T3 sequence: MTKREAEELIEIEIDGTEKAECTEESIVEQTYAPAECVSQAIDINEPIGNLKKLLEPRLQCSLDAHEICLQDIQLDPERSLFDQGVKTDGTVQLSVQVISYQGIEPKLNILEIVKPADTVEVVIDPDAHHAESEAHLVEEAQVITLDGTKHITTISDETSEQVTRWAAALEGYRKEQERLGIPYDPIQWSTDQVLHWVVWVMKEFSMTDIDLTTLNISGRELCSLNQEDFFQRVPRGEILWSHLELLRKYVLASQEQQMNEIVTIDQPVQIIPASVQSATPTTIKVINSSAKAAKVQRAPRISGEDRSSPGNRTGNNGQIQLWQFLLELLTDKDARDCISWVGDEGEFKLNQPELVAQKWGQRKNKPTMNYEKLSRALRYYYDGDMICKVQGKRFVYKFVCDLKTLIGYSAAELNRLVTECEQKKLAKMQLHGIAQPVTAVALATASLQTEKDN
In a few lines:
as §1

Experiment [4] concerns the target T4, ERG (Homo sapiens, UniProt P11308 1-479).
T4 sequence: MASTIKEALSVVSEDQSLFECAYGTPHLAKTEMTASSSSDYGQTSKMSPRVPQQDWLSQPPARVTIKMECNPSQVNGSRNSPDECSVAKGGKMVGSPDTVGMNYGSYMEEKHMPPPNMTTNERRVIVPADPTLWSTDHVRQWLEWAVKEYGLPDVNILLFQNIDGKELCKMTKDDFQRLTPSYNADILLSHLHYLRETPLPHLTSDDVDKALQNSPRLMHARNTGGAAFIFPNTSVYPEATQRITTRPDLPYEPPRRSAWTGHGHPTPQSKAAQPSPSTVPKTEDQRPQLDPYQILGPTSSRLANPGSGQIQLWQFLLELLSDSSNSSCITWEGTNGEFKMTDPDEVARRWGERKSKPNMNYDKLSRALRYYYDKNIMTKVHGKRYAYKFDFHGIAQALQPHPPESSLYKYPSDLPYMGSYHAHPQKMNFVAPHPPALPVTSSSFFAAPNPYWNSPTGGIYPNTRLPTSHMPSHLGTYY
An outline of the steps: as §1

In experiment [5] the target is ELF1 (Homo sapiens, UniProt P32519 1-619). In a few lines: as §1
ELF1, sequence (P32519 whole entry): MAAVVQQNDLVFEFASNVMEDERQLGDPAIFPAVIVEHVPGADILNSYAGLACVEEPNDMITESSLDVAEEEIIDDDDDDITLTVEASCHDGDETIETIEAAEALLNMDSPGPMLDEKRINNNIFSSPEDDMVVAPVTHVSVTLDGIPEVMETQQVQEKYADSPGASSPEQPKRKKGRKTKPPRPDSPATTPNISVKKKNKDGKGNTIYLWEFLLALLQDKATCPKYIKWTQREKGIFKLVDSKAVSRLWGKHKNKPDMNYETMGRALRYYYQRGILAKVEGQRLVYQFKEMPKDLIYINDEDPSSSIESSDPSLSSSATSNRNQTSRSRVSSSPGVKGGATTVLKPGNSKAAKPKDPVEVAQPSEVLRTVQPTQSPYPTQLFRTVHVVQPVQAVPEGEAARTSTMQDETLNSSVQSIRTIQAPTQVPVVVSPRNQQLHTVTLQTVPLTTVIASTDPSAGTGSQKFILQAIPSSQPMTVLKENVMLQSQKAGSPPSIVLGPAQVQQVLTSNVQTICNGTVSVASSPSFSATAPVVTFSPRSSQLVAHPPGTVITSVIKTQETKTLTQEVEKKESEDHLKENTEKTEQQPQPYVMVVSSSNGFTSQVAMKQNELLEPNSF
In experiment [6] the target is T5, EHF (Homo sapiens, UniProt Q9NZC4 1-300).
T5 sequence: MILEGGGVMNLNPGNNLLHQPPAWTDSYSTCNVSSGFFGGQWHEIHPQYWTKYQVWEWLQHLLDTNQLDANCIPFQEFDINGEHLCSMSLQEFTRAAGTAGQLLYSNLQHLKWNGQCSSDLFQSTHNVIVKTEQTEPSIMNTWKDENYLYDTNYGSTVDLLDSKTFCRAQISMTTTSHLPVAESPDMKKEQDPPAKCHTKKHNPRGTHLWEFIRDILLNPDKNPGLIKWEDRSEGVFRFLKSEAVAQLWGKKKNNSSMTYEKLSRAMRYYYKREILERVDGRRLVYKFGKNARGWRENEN
An outline of the steps: as §1

Experiment [7] has as its target SPI1 (Homo sapiens, UniProt P17947 1-270). In a few lines:
as §1

Experiment [8] deals with SPIB (Homo sapiens, UniProt Q01892 1-262). In a few lines:
as §1

For experiment [9], the target named is T6, ELK3 (Homo sapiens, UniProt P41970 1-407).
T6 sequence: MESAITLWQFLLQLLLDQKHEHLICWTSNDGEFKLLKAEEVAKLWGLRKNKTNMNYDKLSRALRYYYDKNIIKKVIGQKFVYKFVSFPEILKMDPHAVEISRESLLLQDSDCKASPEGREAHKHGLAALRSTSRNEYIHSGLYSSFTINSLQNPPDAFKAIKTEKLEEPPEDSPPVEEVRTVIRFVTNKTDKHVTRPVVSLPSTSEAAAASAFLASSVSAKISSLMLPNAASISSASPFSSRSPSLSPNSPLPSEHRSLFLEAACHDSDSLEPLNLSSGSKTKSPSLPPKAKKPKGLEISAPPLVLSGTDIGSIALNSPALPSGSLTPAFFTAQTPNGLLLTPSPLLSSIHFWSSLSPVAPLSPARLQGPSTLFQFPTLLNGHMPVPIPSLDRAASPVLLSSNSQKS
In a few lines: as §1

Experiment [10] deals with T7, FEV (Homo sapiens, UniProt Q99581 1-238).
T7 sequence: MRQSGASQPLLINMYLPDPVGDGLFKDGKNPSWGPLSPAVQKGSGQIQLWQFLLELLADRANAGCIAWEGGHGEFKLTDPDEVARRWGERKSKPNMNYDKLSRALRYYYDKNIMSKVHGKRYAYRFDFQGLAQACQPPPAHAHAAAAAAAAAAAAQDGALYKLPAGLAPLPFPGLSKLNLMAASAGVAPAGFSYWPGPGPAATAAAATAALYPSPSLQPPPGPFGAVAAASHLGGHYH
In a few lines: as §1

Experiment [11] has as its target ETV5 (Homo sapiens, UniProt P41161 1-510). An outline of the steps: as §1
The target in experiment [12] is T8, SPIC (Homo sapiens, UniProt Q8N5J4 1-248).
T8 sequence: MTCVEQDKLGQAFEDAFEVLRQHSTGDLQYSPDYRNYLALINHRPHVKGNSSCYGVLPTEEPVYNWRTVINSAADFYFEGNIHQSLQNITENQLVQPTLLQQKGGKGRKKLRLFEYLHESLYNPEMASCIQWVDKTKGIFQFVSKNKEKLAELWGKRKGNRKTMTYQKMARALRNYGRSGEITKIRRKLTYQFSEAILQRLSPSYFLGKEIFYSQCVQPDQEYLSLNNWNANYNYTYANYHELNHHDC
In a few lines: as §1

Experiment [13] deals with ELF4 (Homo sapiens, UniProt Q99607 1-663). In a few lines: as §1
ELF4, sequence (Q99607 whole entry): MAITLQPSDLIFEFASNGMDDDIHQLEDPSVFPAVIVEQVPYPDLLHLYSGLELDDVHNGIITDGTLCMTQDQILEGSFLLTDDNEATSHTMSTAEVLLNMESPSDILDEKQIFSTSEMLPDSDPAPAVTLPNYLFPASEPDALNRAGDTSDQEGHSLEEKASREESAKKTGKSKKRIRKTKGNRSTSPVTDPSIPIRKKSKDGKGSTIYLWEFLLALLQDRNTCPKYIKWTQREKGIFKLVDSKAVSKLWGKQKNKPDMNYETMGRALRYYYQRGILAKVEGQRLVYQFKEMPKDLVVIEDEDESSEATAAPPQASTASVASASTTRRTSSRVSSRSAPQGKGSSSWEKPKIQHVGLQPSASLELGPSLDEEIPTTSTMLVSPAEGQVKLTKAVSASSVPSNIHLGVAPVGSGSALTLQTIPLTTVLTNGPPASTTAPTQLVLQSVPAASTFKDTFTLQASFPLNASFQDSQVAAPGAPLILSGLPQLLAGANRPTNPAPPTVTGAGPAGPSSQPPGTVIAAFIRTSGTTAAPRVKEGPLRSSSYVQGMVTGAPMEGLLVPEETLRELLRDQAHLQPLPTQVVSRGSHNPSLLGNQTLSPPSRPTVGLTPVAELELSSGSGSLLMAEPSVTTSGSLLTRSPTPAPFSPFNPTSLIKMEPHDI
Experiment [14] deals with T9, ELK4 (Homo sapiens, UniProt P28324-2 1-405).
T9 sequence: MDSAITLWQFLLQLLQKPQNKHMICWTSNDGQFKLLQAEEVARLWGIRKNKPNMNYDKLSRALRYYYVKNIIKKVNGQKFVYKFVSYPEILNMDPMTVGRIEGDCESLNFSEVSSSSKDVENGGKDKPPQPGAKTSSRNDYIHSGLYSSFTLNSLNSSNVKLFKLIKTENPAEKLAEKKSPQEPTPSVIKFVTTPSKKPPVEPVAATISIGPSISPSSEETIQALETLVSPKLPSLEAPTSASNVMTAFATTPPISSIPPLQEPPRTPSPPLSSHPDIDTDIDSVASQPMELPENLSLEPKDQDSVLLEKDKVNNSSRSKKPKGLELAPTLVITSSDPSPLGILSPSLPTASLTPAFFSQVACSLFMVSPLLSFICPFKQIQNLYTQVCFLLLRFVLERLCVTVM
An outline of the steps:
as §1

The target of experiment [15] is T10, ETV2 (Homo sapiens, UniProt O00321 1-342).
T10 sequence: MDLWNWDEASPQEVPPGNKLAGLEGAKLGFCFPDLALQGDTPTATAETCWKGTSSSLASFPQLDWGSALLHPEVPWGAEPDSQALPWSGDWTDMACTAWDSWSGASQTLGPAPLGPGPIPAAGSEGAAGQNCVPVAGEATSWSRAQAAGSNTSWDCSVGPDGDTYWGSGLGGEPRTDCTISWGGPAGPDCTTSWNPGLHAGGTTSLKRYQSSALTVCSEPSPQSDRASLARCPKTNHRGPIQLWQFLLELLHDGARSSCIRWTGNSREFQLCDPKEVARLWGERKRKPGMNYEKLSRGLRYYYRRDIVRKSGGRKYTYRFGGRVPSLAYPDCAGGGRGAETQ
An outline of the steps: as §1

Experiment [16] deals with T11, ELF3 (Homo sapiens, UniProt P78545 1-371).
T11 sequence: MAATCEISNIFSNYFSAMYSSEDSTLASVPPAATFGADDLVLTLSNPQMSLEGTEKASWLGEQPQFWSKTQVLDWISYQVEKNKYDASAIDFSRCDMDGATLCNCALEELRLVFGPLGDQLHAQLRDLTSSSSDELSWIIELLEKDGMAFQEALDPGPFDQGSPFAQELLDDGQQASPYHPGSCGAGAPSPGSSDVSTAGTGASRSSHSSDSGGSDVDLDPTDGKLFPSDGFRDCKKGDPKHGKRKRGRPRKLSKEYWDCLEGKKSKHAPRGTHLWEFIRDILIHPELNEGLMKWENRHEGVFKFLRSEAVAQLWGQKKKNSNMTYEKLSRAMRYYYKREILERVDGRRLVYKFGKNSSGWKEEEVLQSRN
In a few lines:
as §1

In experiment [17] the target is ETV1 (Homo sapiens, UniProt P50549 1-477). In a few lines:
as §1

ETV5, sequence (P41161 whole entry): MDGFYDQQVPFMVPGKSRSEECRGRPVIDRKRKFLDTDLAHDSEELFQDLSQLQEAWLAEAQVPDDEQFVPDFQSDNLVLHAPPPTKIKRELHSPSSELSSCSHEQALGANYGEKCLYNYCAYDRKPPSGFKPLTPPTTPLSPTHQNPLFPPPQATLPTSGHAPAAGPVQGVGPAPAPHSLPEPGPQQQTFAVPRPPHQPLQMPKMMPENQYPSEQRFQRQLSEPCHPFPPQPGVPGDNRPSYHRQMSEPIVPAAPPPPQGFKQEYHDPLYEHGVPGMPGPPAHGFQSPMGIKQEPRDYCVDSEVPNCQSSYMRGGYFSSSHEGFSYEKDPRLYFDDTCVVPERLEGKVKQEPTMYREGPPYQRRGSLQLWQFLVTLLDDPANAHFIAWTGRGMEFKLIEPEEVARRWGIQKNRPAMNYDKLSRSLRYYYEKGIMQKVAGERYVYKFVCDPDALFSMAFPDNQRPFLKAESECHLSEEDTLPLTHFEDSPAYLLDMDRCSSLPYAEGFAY
ETV1, sequence (P50549 whole entry): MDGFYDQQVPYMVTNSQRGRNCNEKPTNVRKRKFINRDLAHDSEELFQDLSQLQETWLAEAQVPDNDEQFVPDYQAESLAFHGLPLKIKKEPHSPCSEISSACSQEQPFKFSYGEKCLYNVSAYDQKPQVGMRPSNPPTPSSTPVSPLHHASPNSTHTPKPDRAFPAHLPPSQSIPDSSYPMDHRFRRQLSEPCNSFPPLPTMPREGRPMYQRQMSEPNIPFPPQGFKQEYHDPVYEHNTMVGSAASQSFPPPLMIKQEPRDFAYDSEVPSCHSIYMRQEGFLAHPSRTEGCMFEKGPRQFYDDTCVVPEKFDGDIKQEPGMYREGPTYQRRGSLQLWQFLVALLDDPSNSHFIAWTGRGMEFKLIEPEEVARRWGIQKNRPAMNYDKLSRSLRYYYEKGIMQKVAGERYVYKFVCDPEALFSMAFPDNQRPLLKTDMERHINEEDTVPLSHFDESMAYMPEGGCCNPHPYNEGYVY
SPIB, sequence (Q01892 whole entry): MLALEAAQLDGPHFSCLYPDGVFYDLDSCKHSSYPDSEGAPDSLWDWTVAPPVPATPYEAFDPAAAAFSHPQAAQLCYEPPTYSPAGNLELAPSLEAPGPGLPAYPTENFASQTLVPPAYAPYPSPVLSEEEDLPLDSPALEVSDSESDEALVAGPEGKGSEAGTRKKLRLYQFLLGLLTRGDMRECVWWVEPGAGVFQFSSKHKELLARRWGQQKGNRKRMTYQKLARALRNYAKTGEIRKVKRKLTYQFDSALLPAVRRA

Consider CGGTTC, for which the binding signal in experiment [1] is 1.3 fold enrichment (6-mer frequency, TF over GST control); in experiment [2], 1.43 fold enrichment (6-mer frequency, TF over GST control); in experiment [3] it was 1.19 fold enrichment (6-mer frequency, TF over GST control); in experiment [4], 1.28 fold enrichment (6-mer frequency, TF over GST control); in experiment [5], 1.27 fold enrichment (6-mer frequency, TF over GST control); in experiment [6] it was 1.27 fold enrichment (6-mer frequency, TF over GST control). Also, the binding signal in experiment [7] is 1.3 fold enrichment (6-mer frequency, TF over GST control); in experiment [8], 1.33 fold enrichment (6-mer frequency, TF over GST control); in experiment [9] it was 1.35 fold enrichment (6-mer frequency, TF over GST control); in experiment [10], 1.42 fold enrichment (6-mer frequency, TF over GST control); in experiment [11] it was 1.31 fold enrichment (6-mer frequency, TF over GST control); in [12], 1.2 fold enrichment (6-mer frequency, TF over GST control). The binding signal in experiment [13] was 1.19 fold enrichment (6-mer frequency, TF over GST control); in [14], 1.29 fold enrichment (6-mer frequency, TF over GST control); in experiment [15], 1.39 fold enrichment (6-mer frequency, TF over GST control); in experiment [16] it was 1.33 fold enrichment (6-mer frequency, TF over GST control); in [17] it was 1.39 fold enrichment (6-mer frequency, TF over GST control).
